Experimental data published in the supplement of paper PMC11732987, “Enantioselective OTUD7B fragment discovery through chemoproteomics screening and high-throughput optimisation” (Communications Chemistry, 2025).

Legend:
Assay in all cases: log2 ratio of Biotin-Ahx-Ub-VS probe labelling (fragment/DMSO); higher = less target engagement (more negative = stronger competition), active = hit call of the paper (q ≤ 0.05, log2 ratio ≤ -1)
Settings in all cases: compound concentration: 200 uM; treatment time: 3 h
ALG13 = target: T1, ALG13 (UniProt Q9NP73)
T1 sequence (whole entry): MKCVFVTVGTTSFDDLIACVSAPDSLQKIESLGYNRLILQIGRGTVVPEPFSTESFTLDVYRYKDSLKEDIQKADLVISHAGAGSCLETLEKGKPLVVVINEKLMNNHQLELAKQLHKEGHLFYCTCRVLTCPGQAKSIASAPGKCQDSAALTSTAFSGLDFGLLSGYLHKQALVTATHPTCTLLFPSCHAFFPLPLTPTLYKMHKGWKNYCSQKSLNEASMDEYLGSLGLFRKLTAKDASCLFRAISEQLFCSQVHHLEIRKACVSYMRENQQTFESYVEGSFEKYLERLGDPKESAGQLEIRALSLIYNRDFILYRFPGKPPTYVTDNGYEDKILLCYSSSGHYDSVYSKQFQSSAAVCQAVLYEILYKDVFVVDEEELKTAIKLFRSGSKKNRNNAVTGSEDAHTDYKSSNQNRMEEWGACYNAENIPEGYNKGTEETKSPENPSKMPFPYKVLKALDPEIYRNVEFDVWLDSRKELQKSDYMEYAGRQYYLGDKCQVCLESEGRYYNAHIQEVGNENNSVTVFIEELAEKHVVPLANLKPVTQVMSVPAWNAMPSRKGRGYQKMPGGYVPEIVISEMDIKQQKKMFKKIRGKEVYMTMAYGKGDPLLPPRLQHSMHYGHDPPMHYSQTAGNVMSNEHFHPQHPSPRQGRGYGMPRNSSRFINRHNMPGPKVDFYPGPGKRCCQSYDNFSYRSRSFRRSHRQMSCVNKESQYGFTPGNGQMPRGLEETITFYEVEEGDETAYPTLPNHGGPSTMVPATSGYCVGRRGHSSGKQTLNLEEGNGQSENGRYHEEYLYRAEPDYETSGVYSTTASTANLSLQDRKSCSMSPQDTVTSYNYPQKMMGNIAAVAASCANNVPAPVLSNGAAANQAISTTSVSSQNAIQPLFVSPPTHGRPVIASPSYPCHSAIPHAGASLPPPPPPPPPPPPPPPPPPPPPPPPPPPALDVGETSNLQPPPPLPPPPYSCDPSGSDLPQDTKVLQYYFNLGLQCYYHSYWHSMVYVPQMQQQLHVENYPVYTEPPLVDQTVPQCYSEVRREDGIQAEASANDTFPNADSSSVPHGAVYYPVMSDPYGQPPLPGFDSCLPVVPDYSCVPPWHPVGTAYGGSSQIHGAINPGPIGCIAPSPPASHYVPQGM
Summary of the method: (§1)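 The table lists average log2 ratios of fragment over vehicle, from an unpaired t-test on global-median-normalised Spectronaut label-free quantities. Proteins with ≥2 unique peptides were used. Samples were HEK293T lysate (495 µg) treated in triplicate with fragment at 200 µM or vehicle for 3 h, then with Biotin-Ahx-Ub-VS (0.5 µM final) for 1 h, with labelled DUBs NeutrAvidin-enriched and run by diaPASEF LC-MS/MS.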

ATXN3 = ATXN3 (UniProt P54252)
Summary of the method: as §1

BAP1 = target: T2, BAP1 (UniProt Q92560)
T2 sequence (whole entry): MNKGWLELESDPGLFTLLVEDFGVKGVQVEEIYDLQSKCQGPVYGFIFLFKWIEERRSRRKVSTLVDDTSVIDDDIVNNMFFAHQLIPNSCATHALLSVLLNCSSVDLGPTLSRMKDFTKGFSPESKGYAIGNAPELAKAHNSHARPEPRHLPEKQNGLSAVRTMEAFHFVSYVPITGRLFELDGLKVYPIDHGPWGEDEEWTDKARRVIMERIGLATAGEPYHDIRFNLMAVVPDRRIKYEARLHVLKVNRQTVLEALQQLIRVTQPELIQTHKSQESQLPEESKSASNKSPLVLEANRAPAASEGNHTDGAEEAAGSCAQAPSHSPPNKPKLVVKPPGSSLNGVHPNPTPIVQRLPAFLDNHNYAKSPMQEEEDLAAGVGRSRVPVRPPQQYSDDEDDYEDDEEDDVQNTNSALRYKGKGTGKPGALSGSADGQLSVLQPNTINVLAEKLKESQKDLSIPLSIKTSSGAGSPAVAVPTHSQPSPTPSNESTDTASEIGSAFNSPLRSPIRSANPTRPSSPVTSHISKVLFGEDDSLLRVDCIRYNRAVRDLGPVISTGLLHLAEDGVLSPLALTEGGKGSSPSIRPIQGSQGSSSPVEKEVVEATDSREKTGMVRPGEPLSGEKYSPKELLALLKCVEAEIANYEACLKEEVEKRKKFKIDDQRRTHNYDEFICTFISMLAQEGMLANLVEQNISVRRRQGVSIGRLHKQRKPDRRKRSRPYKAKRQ
Summary of the method: as §1

EIF3F = EIF3F (UniProt O00303)
Summary of the method: as §1

EIF3H = EIF3H (UniProt O15372)
Summary of the method: as §1

FAM105A = target: T3, FAM105A (UniProt Q9NUU6)
T3 sequence (whole entry): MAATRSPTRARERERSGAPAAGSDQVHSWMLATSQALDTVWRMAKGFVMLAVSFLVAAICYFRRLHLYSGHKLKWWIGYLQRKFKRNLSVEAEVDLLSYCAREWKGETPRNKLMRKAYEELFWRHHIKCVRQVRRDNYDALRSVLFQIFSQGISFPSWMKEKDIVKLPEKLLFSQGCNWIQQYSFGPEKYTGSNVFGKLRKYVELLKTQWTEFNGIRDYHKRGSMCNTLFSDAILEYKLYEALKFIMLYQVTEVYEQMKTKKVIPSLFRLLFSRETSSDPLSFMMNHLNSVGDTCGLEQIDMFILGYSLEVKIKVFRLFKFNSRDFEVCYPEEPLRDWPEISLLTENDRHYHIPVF
Summary of the method: as §1

OTUB1 = OTUB1 (UniProt Q96FW1)
Summary of the method: as §1

OTUD4 = target: T4, OTUD4 (UniProt Q01804)
T4 sequence (whole entry): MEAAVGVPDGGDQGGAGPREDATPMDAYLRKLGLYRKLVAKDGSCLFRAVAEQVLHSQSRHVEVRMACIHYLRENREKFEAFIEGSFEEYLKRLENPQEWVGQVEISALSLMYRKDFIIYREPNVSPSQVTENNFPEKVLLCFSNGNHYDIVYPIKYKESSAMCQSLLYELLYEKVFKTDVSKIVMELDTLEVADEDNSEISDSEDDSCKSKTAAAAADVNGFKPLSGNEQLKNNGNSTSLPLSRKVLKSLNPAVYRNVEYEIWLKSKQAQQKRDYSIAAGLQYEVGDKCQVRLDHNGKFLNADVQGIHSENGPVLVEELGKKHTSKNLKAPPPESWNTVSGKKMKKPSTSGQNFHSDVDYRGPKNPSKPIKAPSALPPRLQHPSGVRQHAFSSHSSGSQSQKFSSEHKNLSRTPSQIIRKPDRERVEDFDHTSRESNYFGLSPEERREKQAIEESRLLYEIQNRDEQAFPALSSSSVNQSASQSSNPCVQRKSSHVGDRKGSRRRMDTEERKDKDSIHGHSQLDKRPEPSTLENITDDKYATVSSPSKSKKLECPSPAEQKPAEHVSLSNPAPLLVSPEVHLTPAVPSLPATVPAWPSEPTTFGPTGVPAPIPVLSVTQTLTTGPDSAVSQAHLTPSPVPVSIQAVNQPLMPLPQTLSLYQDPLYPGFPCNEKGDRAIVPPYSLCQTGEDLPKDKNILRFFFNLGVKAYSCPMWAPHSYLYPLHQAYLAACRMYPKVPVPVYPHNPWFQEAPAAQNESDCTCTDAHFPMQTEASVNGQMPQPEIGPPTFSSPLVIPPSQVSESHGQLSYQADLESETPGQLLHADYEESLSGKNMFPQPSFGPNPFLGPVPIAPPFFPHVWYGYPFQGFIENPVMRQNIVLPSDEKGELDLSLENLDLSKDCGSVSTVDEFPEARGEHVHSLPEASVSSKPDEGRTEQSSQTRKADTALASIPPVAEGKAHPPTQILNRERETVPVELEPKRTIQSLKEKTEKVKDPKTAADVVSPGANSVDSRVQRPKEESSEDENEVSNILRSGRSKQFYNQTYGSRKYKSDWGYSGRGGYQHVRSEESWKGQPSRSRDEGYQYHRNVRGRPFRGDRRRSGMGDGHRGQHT
Summary of the method: as §1

OTUD5 = target: T5, OTUD5 (UniProt Q96G74)
T5 sequence (whole entry): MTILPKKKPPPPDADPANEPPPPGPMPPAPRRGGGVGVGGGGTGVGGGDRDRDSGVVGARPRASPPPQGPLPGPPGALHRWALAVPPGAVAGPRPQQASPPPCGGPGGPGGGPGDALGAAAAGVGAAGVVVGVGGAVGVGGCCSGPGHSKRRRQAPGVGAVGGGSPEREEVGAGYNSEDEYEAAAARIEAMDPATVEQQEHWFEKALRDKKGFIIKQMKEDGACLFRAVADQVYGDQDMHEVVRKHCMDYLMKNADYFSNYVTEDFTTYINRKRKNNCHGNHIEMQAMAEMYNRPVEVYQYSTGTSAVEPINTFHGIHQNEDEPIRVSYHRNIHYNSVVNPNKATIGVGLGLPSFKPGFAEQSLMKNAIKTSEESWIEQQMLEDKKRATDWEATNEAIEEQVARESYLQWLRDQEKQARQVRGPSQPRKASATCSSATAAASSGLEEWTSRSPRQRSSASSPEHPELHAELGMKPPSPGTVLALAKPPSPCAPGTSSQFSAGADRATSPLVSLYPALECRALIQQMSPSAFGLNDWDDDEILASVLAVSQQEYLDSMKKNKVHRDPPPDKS
Summary of the method: as §1

Measured: log2 ratio of Biotin-Ahx-Ub-VS probe labelling

OTUB1, sequence (Q96FW1 whole entry): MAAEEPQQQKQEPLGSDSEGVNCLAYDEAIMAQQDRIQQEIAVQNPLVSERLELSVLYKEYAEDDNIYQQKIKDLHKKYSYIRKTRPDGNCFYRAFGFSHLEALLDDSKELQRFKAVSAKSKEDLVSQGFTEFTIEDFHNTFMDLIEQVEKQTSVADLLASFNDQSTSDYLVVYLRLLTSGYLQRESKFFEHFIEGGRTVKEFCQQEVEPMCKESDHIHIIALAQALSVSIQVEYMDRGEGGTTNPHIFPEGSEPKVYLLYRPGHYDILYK
EIF3H, sequence (O15372 whole entry): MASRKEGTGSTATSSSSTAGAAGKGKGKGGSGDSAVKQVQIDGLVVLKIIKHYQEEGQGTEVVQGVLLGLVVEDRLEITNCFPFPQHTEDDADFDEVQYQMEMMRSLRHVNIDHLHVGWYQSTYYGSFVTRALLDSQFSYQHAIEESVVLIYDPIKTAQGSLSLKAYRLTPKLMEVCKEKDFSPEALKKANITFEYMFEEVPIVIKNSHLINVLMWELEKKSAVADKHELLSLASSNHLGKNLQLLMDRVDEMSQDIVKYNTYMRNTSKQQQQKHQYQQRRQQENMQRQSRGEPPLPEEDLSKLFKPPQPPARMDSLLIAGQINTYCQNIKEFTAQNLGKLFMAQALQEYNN
EIF3F, sequence (O00303 whole entry): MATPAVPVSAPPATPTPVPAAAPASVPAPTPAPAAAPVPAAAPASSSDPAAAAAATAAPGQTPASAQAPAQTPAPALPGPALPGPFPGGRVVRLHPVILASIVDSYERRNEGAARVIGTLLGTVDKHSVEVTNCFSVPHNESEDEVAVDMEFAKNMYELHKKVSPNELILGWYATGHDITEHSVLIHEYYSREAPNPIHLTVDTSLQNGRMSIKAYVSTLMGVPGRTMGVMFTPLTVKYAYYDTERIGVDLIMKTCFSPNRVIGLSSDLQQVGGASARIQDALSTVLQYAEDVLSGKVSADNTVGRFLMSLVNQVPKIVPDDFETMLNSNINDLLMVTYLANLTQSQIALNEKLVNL
ATXN3, sequence (P54252 whole entry): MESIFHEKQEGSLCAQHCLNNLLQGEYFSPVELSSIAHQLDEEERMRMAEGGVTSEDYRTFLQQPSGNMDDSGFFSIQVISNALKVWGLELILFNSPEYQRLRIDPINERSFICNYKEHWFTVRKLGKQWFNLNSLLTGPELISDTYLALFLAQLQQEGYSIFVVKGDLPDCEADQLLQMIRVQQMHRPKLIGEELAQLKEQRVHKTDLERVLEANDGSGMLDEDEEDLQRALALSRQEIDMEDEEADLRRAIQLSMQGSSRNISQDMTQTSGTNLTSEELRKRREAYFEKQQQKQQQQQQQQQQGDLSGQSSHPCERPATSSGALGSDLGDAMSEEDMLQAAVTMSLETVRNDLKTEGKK

CC(NC(=O)CCl)c1cc2n(n1)CCCC2.Cl (centres undefined)
inactive: ALG13 0.164 | ATXN3 0.242 | EIF3F -0.359 | EIF3H 0.193 | FAM105A -0.0943 | OTUB1 0.0152 | OTUD4 0.133 | OTUD5 -0.0818
active: BAP1 -1.36
